How the values were obtained:
Conditions in all cases: concentration: 1 μM, replicates: in singlicate; n = 1
PKAC-alpha = system: T1, PKAC-alpha
T1 construct: gene PRKACA

PKAC-beta = system: T2, PKAC-beta
T2 construct: gene PRKACB

PKMYT1 = system: PKMYT1
PKN1 = system: PKN1
PKN2 = system: PKN2
PLK1 = system: PLK1
PLK2 = system: PLK2
PLK3 = system: PLK3
PLK4 = system: PLK4
PRKCD = system: PRKCD
PRKCE = system: PRKCE
PRKCH = system: PRKCH
PRKCI = system: PRKCI
PRKCQ = system: PRKCQ
PRKD1 = system: PRKD1
PRKD2 = system: PRKD2
PRKD3 = system: PRKD3
PRKG1 = system: PRKG1
PRKG2 = system: PRKG2
PRKR = system: T3, PRKR
T3 construct: gene EIF2AK2
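Note: KINOMEscan kinase panel screen.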

Row | SMILES | %Inh (PKAC-alpha) | %Inh (PKAC-beta) | %Inh (PKMYT1) | %Inh (PKN1) | %Inh (PKN2) | %Inh (PLK1) | %Inh (PLK2) | %Inh (PLK3) | %Inh (PLK4) | %Inh (PRKCD) | %Inh (PRKCE) | %Inh (PRKCH) | %Inh (PRKCI) | %Inh (PRKCQ) | %Inh (PRKD1) | %Inh (PRKD2) | %Inh (PRKD3) | %Inh (PRKG1) | %Inh (PRKG2) | %Inh (PRKR)
1 | COc1cc(Nc2nccc(N3CCC(NC(=O)C(C)c4ccc(Cl)cc4)C3)n2)cc(OC)c1OC (stereo not drawn) [GSK1379757] | 0% | 0% | 0% | 19% | 0% | 0% | 0% | 0% | 0% | 0% | 0% | 14% | 0% | 0% | 0% | 0% | 0% | 1% | 4% | 0%
2 | CCC(=O)c1c(-c2ccccc2)c2cc(Cl)ccc2c(=O)n1Cc1cc(S(C)(=O)=O)n(CC(N)=O)n1 | 0% | 0% | 0% | 1% | 8% | 0% | 0% | 0% | 0% | 6% | 0% | 80% | 12% | 0% | 0% | 0% | 0% | 0% | 0% | 0%
3 | CCn1c(-c2ccoc2)nc2cnccc21 [SB-733887] | 0% | 0% | 0% | 7% | 0% | 5% | 0% | 0% | 15% | 0% | 7% | 0% | 9% | 0% | 2% | 0% | 27% | 0% | 0% | 0%
4 | COc1ccc(Nc2nccc(N3CCC(NS(=O)(=O)c4ccc(NC(C)=O)cc4)C3)n2)cc1 (stereo not drawn) [GSK1379729] | 6% | 0% | 12% | 37% | 2% | 12% | 0% | 0% | 8% | 0% | 22% | 22% | 22% | 10% | 25% | 0% | 41% | 12% | 0% | 0%
5 | O=C1NC(=O)C(c2ccccc2)=C1Nc1cccc(O)c1 [SB-390534] | 0% | 5% | 0% | 0% | 21% | 0% | 20% | 27% | 11% | 5% | 17% | 0% | 9% | 0% | 0% | 3% | 0% | 8% | 2% | 100%
6 | Nc1nc(N)c2nc(-c3ccccc3)[nH]c2n1 [SKF-12778] | 7% | 9% | 2% | 43% | 23% | 0% | 0% | 0% | 0% | 11% | 4% | 0% | 36% | 40% | 40% | 9% | 0% | 12% | 0% | 0%
7 | Cl.NS(=O)(=O)c1cccc(Nc2cc(-c3ccc(F)cc3)n[nH]2)c1 [GW824645] | 7% | 0% | 0% | 0% | 0% | 0% | 20% | 23% | 10% | 5% | 12% | 0% | 0% | 0% | 0% | 5% | 0% | 0% | 0% | 0%
8 | Cc1cccc(-c2cc(-c3c[nH]nc3-c3ccccn3)ccn2)c1 [GW679395] | 0% | 0% | 1% | 0% | 0% | 0% | 0% | 0% | 0% | 0% | 13% | 0% | 4% | 35% | 57% | 48% | 22% | 0% | 0% | 0%
9 | CC(C)(C)c1ccc(C(=O)Nc2cn3cc(-c4ccccc4)ccc3n2)cc1 | 0% | 7% | 0% | 0% | 16% | 0% | 0% | 13% | 40% | 0% | 5% | 0% | 10% | 37% | 8% | 19% | 4% | 1% | 0% | 0%
10 | COc1ccc(-n2cnc3c(N)ncnc32)cc1 [SKF-97236] | 0% | 19% | 17% | 46% | 0% | 18% | 3% | 2% | 1% | 9% | 0% | 23% | 28% | 0% | 0% | 1% | 5% | 14% | 33% | 0%
11 | Nc1nccc2scc(-c3ccc4c(c3)CCN4C(=O)Cc3ccccc3)c12 [GSK2576924] | 8% | 0% | 1% | 0% | 0% | 6% | 1% | 0% | 6% | 0% | 0% | 31% | 20% | 0% | 0% | 16% | 11% | 10% | 12% | 8%
12 | COC(=O)c1c(-c2ccccc2)c2cc(Br)ccc2c(=O)n1Cc1ccc(S(C)(=O)=O)cc1 | 11% | 0% | 0% | 1% | 0% | 0% | 17% | 15% | 32% | 0% | 1% | 4% | 0% | 37% | 0% | 0% | 0% | 0% | 8% | 0%
13 | O=C(Nc1n[nH]c2nc(-c3ccccc3)c(Br)cc12)C1CC1 [SB-708998] | 0% | 2% | 8% | 21% | 0% | 10% | 0% | 0% | 2% | 0% | 0% | 15% | 26% | 0% | 0% | 0% | 17% | 14% | 0% | 0%
14 | CN1C(=O)C(Nc2ccccc2)=C(c2ccccc2)C1=O [SB-300079] | 2% | 0% | 2% | 0% | 0% | 4% | 12% | 16% | 0% | 7% | 16% | 0% | 0% | 0% | 0% | 0% | 0% | 18% | 0% | 76%
15 | Cc1ccc(-c2ccc3c(ccc4sc5c(c43)NC[C@@H](C)N=C5N(C)C)n2)cn1 | 0% | 0% | 0% | 0% | 0% | 0% | 0% | 0% | 0% | 0% | 36% | 0% | 0% | 0% | 10% | 0% | 20% | 0% | 0% | 0%
16 | CCC(=O)c1c(-c2ccccc2)c2cc(Cl)ccc2c(=O)n1Cc1ccc(C(=O)O)cc1 | 0% | 0% | 1% | 0% | 0% | 0% | 7% | 0% | 0% | 0% | 0% | 0% | 0% | 9% | 0% | 6% | 0% | 0% | 0% | 0%
17 | COc1cc2ncn(-c3cc(OCc4ccncc4Br)c(C(N)=O)s3)c2cc1OC [GW854278] | 0% | 0% | 0% | 10% | 0% | 99.9% | 99.7% | 99.2% | 4% | 7% | 7% | 0% | 13% | 22% | 0% | 11% | 0% | 0% | 0% | 0%
18 | Cc1nc(N(C)[C@H]2CN(C(=O)CC#N)CC[C@H]2C)c2cc[nH]c2n1 | 17% | 0% | 4% | 0% | 12% | 0% | 5% | 0% | 0% | 2% | 0% | 8% | 9% | 10% | 0% | 1% | 66% | 2% | 0% | 5%
19 | Nc1ncnc2c1ncn2-c1ccc(Cl)cc1 [AH2635] | 0% | 0% | 0% | 0% | 0% | 0% | 0% | 0% | 0% | 3% | 0% | 0% | 6% | 0% | 0% | 0% | 0% | 2% | 0% | 0%
20 | COc1cc(Nc2ccnc3ccc(C(F)(F)F)cc23)cc(OC)c1OC [GW577382] | 14% | 4% | 6% | 0% | 0% | 12% | 0% | 0% | 50% | 15% | 19% | 13% | 48% | 4% | 6% | 6% | 0% | 3% | 6% | 0%
21 | Nc1n[nH]c2ncc(-c3ccccc3)cc12 [SB-517081] | 0% | 0% | 2% | 0% | 0% | 0% | 11% | 0% | 15% | 0% | 16% | 72% | 21% | 3% | 4% | 0% | 0% | 0% | 0% | 0%

Reference: article PMC5540273 (PLoS ONE, 2017)
